Source: PubChem BioAssay (National Center for Advancing Translational Sciences (NCATS))
IP6K1 inh: inhibitors of human IP6K1. IP6K1 kinase, ADP-Glo luminescence, 2 h; active compounds read low. activity change, % (series mostly up to about 58 µM). 0.81% of 140,000 active. AID 1645851; in the data active = activity change below about -25%; note: % is set by controls: 0 for no effect and ±100 for the full control effect
Target sequence (Q92551 whole entry, looked up): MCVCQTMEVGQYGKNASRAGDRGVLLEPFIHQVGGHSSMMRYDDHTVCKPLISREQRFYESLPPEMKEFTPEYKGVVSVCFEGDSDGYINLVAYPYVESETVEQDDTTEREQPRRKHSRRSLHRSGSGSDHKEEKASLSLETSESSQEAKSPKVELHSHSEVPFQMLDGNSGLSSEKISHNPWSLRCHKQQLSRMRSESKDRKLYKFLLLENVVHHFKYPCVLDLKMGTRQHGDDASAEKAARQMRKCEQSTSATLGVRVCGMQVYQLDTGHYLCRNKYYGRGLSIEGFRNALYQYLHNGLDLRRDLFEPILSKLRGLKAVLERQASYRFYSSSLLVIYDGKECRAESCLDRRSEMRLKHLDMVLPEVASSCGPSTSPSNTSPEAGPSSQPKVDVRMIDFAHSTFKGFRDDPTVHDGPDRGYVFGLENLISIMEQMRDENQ
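ADP-Glo luminescence measures ADP made by human IP6K1 during a 2 h RT reaction with ATP/IP6 (mix at 1.3 mM/130 uM); top library doses 57.5 and 19.1 uM final.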
KDM5B inhibitor: blocks human KDM5B histone demethylase activity. Q9UGL1. KDM5B demethylase, FDH-coupled NADH fluorescence (FDH is formaldehyde dehydrogenase). Potency, µM (titrated, usually from 57.7 µM), most hits filed as inhibitors. 2.6% of 220,000 active; active = well fitted inhibition curve with a large enough effect; inconclusive = small, poorly fitted or top-dose-only effect; inactive = no such curve, though single readings can be large or run the other way; note: potency is the fitted concentration of half-maximal effect; 0% is about no effect; nearly all actives have a fitted effect of over 70% in size
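Coupled FDH/NAD⁺ fluorescence readout. KDM5BΔAP 200 nM final; compound titration, 10 min RT preincubation; substrate mix 12.5 µM H3K4me3, 25 µM 2-OG, 50 µM Fe(II), 100 µM ascorbate, 0.25 mM NAD⁺, 0.25 U/mL FDH; ΔRFU over 30 min.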
The depositor's hits bear a star. This is a sample that favours compounds with a hit; in the whole collection about 2.7% have one here.

What do the screens show for `O=C(O)CSCC(=O)N[C@H]1CO[C@H]2[C@@H]1OC[C@@H]2Nc1nccc(-c2cccc(F)c2)n1`?
IP6K1 inh: 3.2; KDM5B inhibitor: 25.1µM*

What do the screens show for `CNC(=O)c1cc2cc(-c3c(C)noc3C)nc(-c3cccnc3OC)c2o1`?
IP6K1 inh: -2.4; KDM5B inhibitor: 35.5µM*

How did CCS[C@H]1CCN2C(=O)c3cc(-c4ccc(F)cc4F)ccc3NC(=O)[C@H]12 do in these assays?
IP6K1 inh: -15.3; KDM5B inhibitor: inconclusive

How did COc1cc(NC(=O)c2cc3n(n2)CC(c2ccc(Br)cc2)OC3)cc(OC)c1OC (stereo not given) do in these assays?
IP6K1 inh: -3.5; KDM5B inhibitor: 31.6µM*

What do the screens show for `O=C(c1cc[nH]c(=O)c1)N1C[C@@H](COCC2CC2)[C@H](c2ccccn2)C1`?
IP6K1 inh: 6.0; KDM5B inhibitor: 28.2µM*

Results for O=C(NC1CCN(c2nc3ncccc3o2)CC1)c1ccccc1F ?
IP6K1 inh: -19.5; KDM5B inhibitor: inconclusive

How did CC(=O)N1CCCN(c2ncnc3c2CN(C2CCCNC2)C(=O)CN3C)CC1 (stereo not given) do in these assays?
IP6K1 inh: -11.6; KDM5B inhibitor: 50.1µM*

What do the screens show for `CC(=O)Nc1cccc(-c2cc3c(ccn3C)c(C(=O)NCc3c(C)cc(C)[nH]c3=O)n2)c1`?
IP6K1 inh: -11.0; KDM5B inhibitor: 14.1µM*

What do the screens show for `COc1ccc(N2CCN(CC(O)COc3ccc(C)c(C)c3)CC2)cc1` (stereo not given)?
IP6K1 inh: 21.6; KDM5B inhibitor: inactive

Results for O=C(Nc1ccccc1)N[C@H]1CO[C@H]2[C@@H]1OC[C@@H]2Nc1nccc(C2CCCC2)n1 ?
IP6K1 inh: 5.5; KDM5B inhibitor: inactive

How did Cc1cn2nc(C(=O)N3CCN(C4CCCCC4)CC3)cc2c(N(C)Cc2ccccc2)n1 do in these assays?
IP6K1 inh: 4.2; KDM5B inhibitor: inconclusive

How did CC(C)n1nc(OC(C)(C)C(=O)NCCc2cccnc2)c2cc(CN3CCOCC3)ccc21 do in these assays?
IP6K1 inh: 4.6; KDM5B inhibitor: inactive

What do the screens show for `CC1CCN(C(=O)CSc2nnc(CNC(=O)c3ccccc3F)n2C)CC1`?
KDM5B inhibitor: inactive

What do the screens show for `COc1ccc(-c2nc(Nc3ccc(F)c(F)c3F)sc2CCC(=O)O)cc1`?
KDM5B inhibitor: inactive

How did c1ccc(CN2CCNc3cc(-c4cccnc4)ncc3C2)cc1 do in these assays?
IP6K1 inh: -20.4; KDM5B inhibitor: 31.6µM*

Results for O=C(NCc1cccc(C(F)(F)F)c1)C1CCCN(Cc2cccc(-c3ccsc3)c2)C1 (stereo not given) ?
IP6K1 inh: 9.7

Results for COc1ccc(C(=O)NC(C)C(=O)N2CCN(c3ccccn3)CC2)cc1F (stereo not given) ?
IP6K1 inh: 4.1; KDM5B inhibitor: inconclusive

How did c1ccc(Nc2cc3c(cn2)NCCN(Cc2cccs2)C3)cc1 do in these assays?
IP6K1 inh: -12.7; KDM5B inhibitor: inconclusive

What do the screens show for `COc1cccc(-c2nc(SCc3cc(=O)c4cc(C)cc(C)c4[nH]3)n[nH]2)c1`?
KDM5B inhibitor: inactive

How did O=C(OCc1ccc([N+](=O)[O-])cc1)C1(c2ccccc2)CC1 do in these assays?
KDM5B inhibitor: inactive

What do the screens show for `O=C(CN1CCCCCC1)NCC1Cn2cccc2C(=O)N1Cc1ccccc1` (stereo not given)?
IP6K1 inh: 1.6; KDM5B inhibitor: inactive

How did CC(C)C(NS(C)(=O)=O)C(=O)NCc1cc(F)cc(F)c1 (stereo not given) do in these assays?
KDM5B inhibitor: inactive

How did CN(Cc1ccccc1)C(=O)[C@@H]1CCCN1c1ccnc2ccnn12 do in these assays?
IP6K1 inh: -5.7

What do the screens show for `Cn1cnc2cc(-c3cccc(N4CCOCC4)c3)cc(C(=O)NCc3cccnc3)c21`?
IP6K1 inh: -10.0; KDM5B inhibitor: inconclusive

Results for c1ccc(CN2CCn3c(nnc3C3CCCNC3)C2)cc1 (stereo not given) ?
IP6K1 inh: 6.2; KDM5B inhibitor: inactive

What do the screens show for `CN1CCN(c2cc(=O)c3ccnc(-c4ccccc4O)c3o2)CC1`?
IP6K1 inh: -15.0; KDM5B inhibitor: inconclusive

How did O=C1CC2(CCN(C(=O)C3CCCN(C(=O)Cc4cccc(Cl)c4)C3)CC2)Oc2ccccc2N1 (stereo not given) do in these assays?
IP6K1 inh: 3.6

How did O=C(O)CCC(=O)N[C@H]1CO[C@H]2[C@@H]1OC[C@@H]2Nc1nccc(-c2cccc(F)c2)n1 do in these assays?
IP6K1 inh: -3.3; KDM5B inhibitor: 31.6µM*

How did COCc1ccc2c(c1)c(OC(C)(C)C(=O)NCCN1CCOCC1)nn2Cc1cccnc1 do in these assays?
IP6K1 inh: -5.4; KDM5B inhibitor: inactive

How did CCS(=O)(=O)N1CCCCCCNC(=O)[C@@H]2C[C@@H](C(=O)N3CCN(c4ccccn4)CC3)C[C@@H]21 do in these assays?
IP6K1 inh: -0.4; KDM5B inhibitor: inconclusive

How did CC(=O)c1ccc(NC(=O)c2cc3c(n2C)CCN(Cc2ccccc2)C3)cc1 do in these assays?
IP6K1 inh: -3.2; KDM5B inhibitor: inactive

Results for O=C(O)c1cc2cn(C3CC3)cc2s1 ?
IP6K1 inh: -12.7; KDM5B inhibitor: 25.1µM*

Results for CCc1cc(=O)oc2c(C)c(OCC(=O)NCCc3ccc(S(N)(=O)=O)cc3)ccc12 ?
KDM5B inhibitor: inactive

What do the screens show for `CCN1CCN(C(c2ccc(C)cc2)c2sc3nc(-c4ccco4)nn3c2O)CC1` (stereo not given)?
IP6K1 inh: 12.3; KDM5B inhibitor: inactive

Results for COC(=O)c1ccc(NC(=O)N(C)CCc2noc(-c3ccc(C(=O)N4CCCC4)cc3)n2)cc1 ?
KDM5B inhibitor: inactive

Results for COCCNC(=O)c1cc(NC(=O)C(C)C)cc2nc(C)ccc12 ?
IP6K1 inh: 28.3; KDM5B inhibitor: 25.1µM*

How did Cc1nn(-c2ccccc2)c2c1C(C)N(C1CCN(C(=O)c3ccccc3Cl)CC1)C2=O (stereo not given) do in these assays?
IP6K1 inh: 1.4

Results for Cc1ccnc(CC(C)N(C)C(=O)c2cc(-c3cnn(C)c3)nc3ccccc23)c1 (stereo not given) ?
IP6K1 inh: 34.0; KDM5B inhibitor: 22.4µM*

How did Cc1ccc(NC(=O)C2CC(=O)N(c3n[nH]c4cccc(F)c34)C2)cc1 (stereo not given) do in these assays?
IP6K1 inh: -8.1; KDM5B inhibitor: 20µM*

How did c1ccc(Cn2nc(C3CCOC3)nc2-c2ccoc2)cc1 (stereo not given) do in these assays?
IP6K1 inh: -6.0; KDM5B inhibitor: inactive

How did Cc1nn2c(c1-c1ccccc1C(C)C)N(CCC(C)C)CCC2 do in these assays?
IP6K1 inh: -1.7; KDM5B inhibitor: 17.8µM*

How did Cc1ccc(-c2nnc([C@H]3CCN(Cc4ncc[nH]4)C3)o2)cc1 do in these assays?
IP6K1 inh: -9.6; KDM5B inhibitor: 35.5µM*

Results for Cc1cc(C)c(CNC(=O)c2nc(-c3cncnc3)cc3c2ccn3C(C)C)c(=O)[nH]1 ?
IP6K1 inh: -1.4; KDM5B inhibitor: 31.6µM*

How did COCCOc1ncccc1-c1noc([C@@H]2CCCN2Cc2ccc(C(=O)O)cc2)n1 do in these assays?
IP6K1 inh: -2.4; KDM5B inhibitor: inconclusive

Results for O=C(NCC1Cn2cccc2CN1Cc1ccccc1)c1cncc(Br)c1 (stereo not given) ?
IP6K1 inh: -9.8; KDM5B inhibitor: 28.2µM*

How did CNCCN1C(=O)CC[C@H]2CN(C(=O)COc3cccnc3)CC[C@H]21 do in these assays?
IP6K1 inh: -0.6; KDM5B inhibitor: inactive

How did Cn1ncc2c(C(=O)NC3CC3)cc(-c3ccc(C(F)(F)F)cc3)nc21 do in these assays?
IP6K1 inh: -15.7

What do the screens show for `O=C(OCc1nc2ccccc2o1)c1cc(S(=O)(=O)N2CCCCC2)ccc1Cl`?
KDM5B inhibitor: inactive

What do the screens show for `COC(=O)COc1ccc2c(=O)c(-c3ccccc3)c(C(F)(F)F)oc2c1`?
KDM5B inhibitor: inactive

Results for Cc1cccc(C)c1Nc1c(-c2ccccc2O)nc2cnccn12 ?
KDM5B inhibitor: inactive

What do the screens show for `O=C(NCc1nnc2cc(-c3nc(C4CC4)no3)ccn12)c1ccoc1`?
IP6K1 inh: -0.5; KDM5B inhibitor: 31.6µM*

How did O=C(NCc1ccccc1F)c1ccc(-c2ccc(N3CCSCC3)nc2)cc1 do in these assays?
IP6K1 inh: 14.0; KDM5B inhibitor: 17.8µM*
